# BAZ2B inh = qHTS Assay for Inhibitors of BAZ2B | Bromodomain adjacent to zinc finger domain protein 2B (Homo sapiens), Q9UIF8 | AlphaScreen BAZ2B-H3K14Ac peptide displacement | Potency, µM (top dose mostly 114 µM), without a hit: top-dose activity change, negative = inhibition, most hits filed as inhibitors | 360,000 compounds, 4.4% hits | AID 504333, 2011; also: potency is read from the fitted curve at half-maximal effect; % is scaled to controls: 0 for no effect and ±100 for the full control effect; nearly all actives have a fitted effect of over 60% in size
#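 BAZ2B 50 nM plus b-H3(5-23)K14Ac 50 nM, PBS pH 7.4/0.01% Tween-20, 30 min RT; compound added (max 110 uM), 30 min RT; streptavidin donor/Ni-chelate acceptor beads 10 ug/mL final, 20 min dark; AlphaScreen read.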
# HP1b chromo inh = HTS for Inhibitors of HP1-beta Chromodomain Interactions with Methylated Histone Tails; Chromobox protein homolog 1 (Homo sapiens), P83916; AlphaScreen HP1-beta / biotin-H3K9me3 peptide binding; Potency, µM (titrated, usually from 114 µM), inactives show at the highest dose activity change, negative = inhibition, most hits filed as inhibitors; 390,000 compounds, 0.56% hits; also: potency is read from the fitted curve at half-maximal effect; nearly all actives have a fitted effect of over 70% in size
#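 Compound inhibition of the preformed complex between 50 nM HP1-beta and 50 nM biotinylated H3K9me3 peptide was read by AlphaScreen. Buffer was PBS pH 7.4 with 0.01% Tween-20. Incubations ran 30 min at room temperature, with 10 ug/mL donor/acceptor beads.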
# JMJD2A Tudor inh = qHTS Assay for Inhibitors of JMJD2A-Tudor Domain. Potency, µM (doses to about 114 µM), for the others: at the top dose activity change, negative = inhibition, actives largely listed as inhibitors. 390,000 compounds, 4.4% hits. AlphaScreen JMJD2A-Tudor / H3K4me3 peptide binding; also: potency is read from the fitted curve at half-maximal effect; % is scaled to controls: 0 for no effect and ±100 for the full control effect; nearly all actives have a fitted effect of over 50% in size
# CtBP-E1A inh = qHTS Assay for Inhibitors of the CtBP/E1A Interaction. 340,000 compounds, 0.49% hits. activity change, % (concentration not given with the values). AlphaScreen GST-E1A/His-CtBP binding, 1536-well; hits give low values; in the data active = activity change below about -65%; inconclusive = mostly about -30% to -63%; also: % is scaled to controls: 0 for no effect and ±100 for the full control effect
#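 Steps: dispense buffer (Tris pH 8.0, NaCl 300 mM, TCEP 1 mM, BSA, Tween 20); add 5X protein mix (GST-E1A, His-CtBP, 125 nM each); pin 23 nL compound; 2 h at 37 °C, dark; add 5X beads (50 ug/mL); 1 h; read.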
# Six1-Eya2 inh = qHTS Assay for Inhibitors of the Six1/Eya2 Interaction. 360,000 compounds, 0.56% hits. AlphaScreen GST-Six1/His-Eya2 binding, biochemical; hits give low values. activity change, % (no concentration beside the values). Homeobox protein SIX1 (Homo sapiens) + Protein phosphatase EYA2 (Homo sapiens), …; in the data active = activity change below about -65%; inconclusive = mostly about -30% to -63%; also: % is scaled to controls: 0 for no effect and ±100 for the full control effect
#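 GST-Six1 + His-Eya2 (5X stock: 250/500 nM); Tris pH 8.0, 300 mM NaCl, 0.05% BSA, 0.02% Tween 20; GSH donor/Ni acceptor beads; 1 h 37 °C dark; AlphaScreen readout.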
# TDP1 block = qHTS Assay for Inhibitors of Tyrosyl-DNA Phosphodiesterase (TDP1); recombinant TDP1, AlphaScreen DNA substrate cleavage; 350,000 compounds, 0.28% hits; Potency, µM (highest dose often 130 µM), inactives show at the top dose activity change, negative = inhibition, hits mostly inhibitors; Tyrosyl-DNA phosphodiesterase 1 (Homo sapiens), Q9NUW8; also: potency is read from the fitted curve at half-maximal effect; % is scaled to controls: 0 for no effect and ±100 for the full control effect; nearly all actives have a fitted effect of over 40% in size
# Target sequence (Q9NUW8 whole entry, looked up): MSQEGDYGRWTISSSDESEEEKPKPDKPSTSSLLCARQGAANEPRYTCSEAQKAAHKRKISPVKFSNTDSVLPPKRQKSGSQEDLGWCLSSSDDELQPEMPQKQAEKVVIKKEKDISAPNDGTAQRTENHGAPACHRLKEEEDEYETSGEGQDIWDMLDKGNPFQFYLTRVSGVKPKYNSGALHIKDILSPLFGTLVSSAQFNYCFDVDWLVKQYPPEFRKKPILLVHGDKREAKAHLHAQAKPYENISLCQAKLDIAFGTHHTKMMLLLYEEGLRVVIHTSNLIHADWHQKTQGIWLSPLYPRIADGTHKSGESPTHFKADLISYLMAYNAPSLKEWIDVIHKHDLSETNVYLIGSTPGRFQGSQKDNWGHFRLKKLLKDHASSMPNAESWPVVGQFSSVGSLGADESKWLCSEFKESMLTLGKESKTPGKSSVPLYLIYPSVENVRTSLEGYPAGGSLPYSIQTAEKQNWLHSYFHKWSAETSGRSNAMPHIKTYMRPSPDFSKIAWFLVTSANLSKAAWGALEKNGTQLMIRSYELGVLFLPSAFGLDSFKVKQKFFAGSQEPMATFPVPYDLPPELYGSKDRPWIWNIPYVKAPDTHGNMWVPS
#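 Steps: enzyme plus compound, 15 min RT; add biotin/phosphotyrosine-FITC oligonucleotide (15 nM final), react 5 min; add donor/acceptor beads (10 ug/ml final), 10 min; read AlphaScreen. Tdp1 at 1 nM final.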
# * hit, by the source's call; ? = inconclusive; / = no result given; [ ] = dose if it differs, or a comment. A selection: hits, their analogues and other compounds. The true share with any hit is near 5.3%. Unless noted, calls follow the shape of the dose curve; as a rule, active = well fitted inhibition curve with a large enough effect; inconclusive = small, poorly fitted or top-dose-only effect; inactive = no such curve, though single readings can be large or run the other way.
SMILES,BAZ2B inh,HP1b chromo inh,JMJD2A Tudor inh,CtBP-E1A inh,Six1-Eya2 inh,TDP1 block
Nc1c(C(=O)c2ccccc2)sc2nsc(SCCN3CCCC3)c12,?,-4%,79µM*,7,26,5%
CC(C)C[C@H](NS(=O)(=O)c1ccc(Br)cc1)C(=O)O,4%,-6%,89µM*,5,3,-5%
CC1=NN(C(N)=S)C(=O)C1N=Nc1ccc(Br)cc1 (stereo unspecified),-11%,14%,-27%,-9,-4,4%
CCOC(=O)c1c(C)[nH]c(C(=O)N/N=C\c2ccccc2O)c1C,12%,11%,-22%,-8,-65*,8%
CC1CCN(C(=O)Nc2ccc3nc(-c4ccco4)c(-c4ccco4)nc3c2)CC1,/,11µM*,13µM*,/,/,/
CC1CCCN(Cc2c(O)ccc3c(=O)c(-c4ccccc4Cl)c(C(F)(F)F)oc23)C1 (stereo unspecified),7%,22%,-19%,/,/,/
O=C(CN1C(=O)CCSc2ccc(S(=O)(=O)N3CCCC3)cc21)Nc1cccc(Cl)c1,1%,28%[57 µM],-14%,/,/,9%
O=S1(=O)N=C(Oc2ccccc2Cl)c2ccccc21,/,/,112µM*,/,/,0%
COc1ccccc1NC(=O)Cc1nnc(SCC(=O)Nc2ccccc2F)n1C,0%,-14%,11µM*,4,14,0%
Cc1nn(-c2ccccc2)c(N2CCCC2)c1/C=N/Nc1ccc(S(N)(=O)=O)cc1[N+](=O)[O-],10µM*,40µM*,7.1µM*,-12,?,11%
CCN(c1ccccc1)c1cc2ccccc2c(=O)[nH]1,-21%,-7%[57 µM],18µM*,-2,-3,2%
O=[N+]([O-])c1cccc(/C=N/N2CCN(c3ccccn3)CC2)c1,-38%,?,-22%,-1,1,0%
Cc1cc(=O)[nH]c(N/N=C/c2sccc2C)n1,1%,32%,-15%[57.1 µM],?,?,-2%
O=C(NNc1cc(Br)c(O)c(Br)c1)c1ccccc1,8.9µM*,40µM*,8.9µM*,-15,-3,5%
COc1cccc(CNC(=O)C(C)n2ncn3cccc3c2=O)c1OC (stereo unspecified),?,25%,-20%,/,/,6%
CCn1c(C(=O)NCc2ccccc2C)cc2oc3ccccc3c21,-11%,-4%,?,/,/,6%
COc1cc(O)c(C(CCN2CCCC(C)C2)c2cc(OC)c(OC)c(OC)c2)c(OC)c1 (stereo unspecified),1%,6%,-22%,22,4,5%
Cc1cc(C)nc(Nc2ccc(N3CCOCC3)cc2)n1,-38%,1%,-19%,-1,-7,7%
C/C=C\C(=O)Nc1cccc(C2=NOC3(C2)C[C@H](C(N)=O)N(C(=O)/C=C/CC)C3)c1 (stereo partly specified),4%,18%,-17%,3,-5,4%
O=C(O)c1ccc(NC2=C(Cl)C(=O)c3ccccc3C2=O)cc1,50µM*,-14%,?,-21,4,-7%
Cc1nc(C)c(-c2csc(NCc3ccco3)n2)s1,50µM*,-18%,?,-24,-14,2%
COc1ccc2c(c1)c(=O)oc1c(C)c(OCC(=O)N3CCc4ccccc4C3)ccc12,-10%,20%,-17%,-3,-1,-3%
O=C(Nc1cccnc1Cl)c1cccs1,5%,25%,-8%,8,8,2%
COc1cccc(NC(=O)CN(C)C(=O)CCC(=O)c2cc(C)sc2C)c1,10%,-3%,-13%,-77*,1,-8%
Cc1ccc(Nc2ncnc3c2cnn3-c2ccccc2)c(C)c1,-1%,24%,-20%,/,/,2%
SMILES,BAZ2B inh,HP1b chromo inh,JMJD2A Tudor inh,CtBP-E1A inh,Six1-Eya2 inh,TDP1 block
CCCc1cc(=O)n2[nH]c(NC(=O)c3ccccc3Cl)nc2n1,-4%,31%,7%,/,/,0%
CCOC(=O)CSc1nnc(CSc2nc(C)cc(C)n2)n1Cc1ccco1,-3%,34%,-18%,-4,3,-2%
COc1ccc2[nH]c(=S)[nH]c2c1,10%,16%,56µM*,-5,0,5%
Cn1cccc1/C=C1\SC(=S)N(NC(=O)c2ccccc2O)C1=O,32µM*,?,?,?,?,/
CCNC(=S)NNc1nc(N2CCOCC2)nc(N2CCOCC2)n1,/,-37%,-11%,?,-11,1%
O=c1c2ccccc2sn1-c1ccc(Cl)cc1,/,/,/,-2,-7,/
CC1(NC(=O)CCc2nc3sc4c(c3c(=O)[nH]2)CCCC4)CCS(=O)(=O)C1 (stereo unspecified),79µM*,-16%,?,3,-17,/
Cc1c(C)n(C)c2ccc(C(=O)NCc3cccc(F)c3)cc12,?,0%,?,/,/,8%
CCCOc1ccc(NC(=O)CC2C(=O)N(c3ccccc3)C(=O)N2Cc2ccc(F)cc2)cc1 (stereo unspecified),-8%,11%,-14%,/,/,8%
CC(NC(=O)Cn1cc(C(=O)C2CC2)c2ccccc21)c1ccccc1 (stereo unspecified),9%,-5%,79µM*,-5,-1,3%
CCOC(=O)c1c(C)n(C)c2cc(Br)c(O)c(O)c12,-3%,?,10µM*,-1,4,4%
CC(CC(=O)O)Nc1ccccc1O (stereo unspecified),45µM*,-11%,0.1µM*,-9,-4,/
CC(C)n1c(-c2ccc(N(C)C)cc2)nc2ccccc21,40µM*,?,56µM*,-28,?,5%
C/C=C\C(=O)Nc1cccc(C2=NOC3(C2)C[C@@H](C(N)=O)N(C(=O)C2(C)CC2)C3)c1 (stereo partly specified),3%,30%,-5%,-3,2,2%
O=C1C(Cl)=C(Nc2cccc(O)c2)C(=O)N1Cc1ccccc1,?,?,45µM*,-2,-1,0%
O=C(Nc1nc(-c2nc3ccccc3s2)cs1)C1CC1,4%,58%,-20%,-13,1,3%
Cc1ccc(-n2c(Cn3c(C)nc4ccccc43)n[nH]c2=S)cc1,2%,34%,8.9µM*,/,4,-3%
